Records with an inconclusive call do not appear. The source made the active and inactive calls. Unless noted, calls follow the shape of the dose curve; as a rule, active = well fitted curve in the direction sought with a large enough effect; inconclusive = small, poorly fitted or top-dose-only effect, or another doubt; inactive = no such curve, though single readings can be large; an effect the other way counts as inactive or inconclusive.
How the values were obtained:
[1] = Primary qHTS for inhibitors of La Crosse Virus (LACV) - induced cell death in SH-SY5Y cells (AID 1508616); conditions: SH-SY5Y LACV cytopathicity rescue, ATP luminescence, 6 d; series mostly up to 4.29 µM;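 also: top concentration of the series differs between compounds; 0% = infected DMSO wells and 100% = uninfected DMSO wells; higher means more rescue of cells from virus-induced death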
Procedure, shortened: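 SH-SY5Y, 6000 cells/well; cpd via pin tool in DMSO; LACV 0.01 MOI; 6 d 37C 5% CO2; ATPLite, 5 min RT; luminescence normalized to ±virus DMSO controls.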

[2] = target: Calcium and integrin-binding protein 1 (Homo sapiens) (UniProt Q99828); assay: Validation qHTS for Identification of Calcium Integrin Binding protein 1 (CIB1) Competitor (AID 1508618); conditions: CIB1-GST / FITC-alphaIIb peptide fluorescence polarization; series mostly up to 114 µM; also: % is scaled to controls: 0 for no effect and ±100 for the full control effect
Procedure, shortened: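 CIB1-GST (1 uM final) incubated 15 min at room temperature with compounds (up to 114 uM), then FITC-labelled alphaIIb peptide (100 nM) added. FP read (Ex 480/Em 540) after 15 min, pH 7.4 buffer containing 5 mM CaCl2.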

[3] = Primary qHTS for small molecule stabilizers of the endoplasmic reticulum resident proteome: Secreted ER Calcium Modulated Protein (SERCaMP) assay (AID 1508630); conditions: SH-SY5Y GLuc-SERCaMP (Gaussia luciferase released on ER calcium loss) secretion, thapsigargin, luminescence; series mostly up to 38.4 µM; also: % is scaled to controls: 0 for no effect and ±100 for the full control effect
Procedure, shortened: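 The SH-SY5Y reporter protocol was run at 3 concentrations up to 38.3 uM (primary) or 11 concentrations (follow-up): 16 h compound, 100 nM thapsigargin for 4 h, then extracellular luciferase luminescence.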

[4] = A High-Content qHTS Against Drug Library for the Identification of Small Molecules that Inhibit DYT1 Early Onset Primary Dystonia-Associated Cell Pathology (AID 1645839; calls by dose curve); conditions: HEK293 Flp-In EGFP-delE TorsinA, punctate imaging, 48 h; series mostly up to 46.1 µM
Procedure, shortened: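 High-content imaging quantified EGFP-TorsinA mislocalization in HEK293-derived cells inducibly expressing DYT1 mutant torsinA, after 48 h exposure to compound given together with tetracycline induction. Cell count served as a toxicity channel alongside %pathology.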

[5] = target: Cytochrome P450 2D6 (Homo sapiens) (UniProt P10635); assay: Cytochrome P450 family 2 subfamily D member 6 (CYP2D6) small molecule antagonists: luciferase biochemical (cell-free) qHTS assay (AID 1645840; active = well fitted curve in the direction sought with a large enough effect in the repeat runs; an effect the other way counts as inactive or inconclusive; also: nearly all actives have a fitted effect of over 55% in size; also: potency is read from the fitted curve at half-maximal effect); conditions: P450-Glo CYP2D6 enzyme, luciferin luminescence, 1 h; series mostly up to 57.4 µM
Procedure, shortened: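 P450-Glo CYP2D6 system: proluciferin substrate converted by enzyme to luciferin, read by luminescence proportional to activity. Enzyme-substrate mix with compound 10 min at room temperature, then NADPH regeneration 1 h before detection reagent.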

[6] = target: Cytochrome P450 2C9 (Homo sapiens) (UniProt P11712); assay: Cytochrome P450 family 2 subfamily C member 9 (CYP2C9) small molecule antagonists: luciferase biochemical (cell-free) qHTS assay (AID 1645842; active = well fitted curve in the direction sought with a large enough effect in the repeat runs; an effect the other way counts as inactive or inconclusive; also: nearly all actives have a fitted effect of over 55% in size; also: potency is read from the fitted curve at half-maximal effect); conditions: P450-Glo CYP2C9 enzyme assay, luciferin luminescence; series mostly up to 57.4 µM
Procedure, shortened: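 P450-Glo CYP2C9 system: proluciferin substrate with enzyme in mix containing 0.4% BSA, 10 min at room temperature, then NADPH regeneration solution added and incubated 1 h at 37C. Detection reagent stopped reaction; luminescence read after 20 min as RLU.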

[7] = Cytotoxicity counterscreen for inhibitors of SARS-CoV-2 cell entry (AID 1645845; calls by dose curve; also: nearly all actives have a fitted effect of over 50% in size); conditions: cell viability (SARS-CoV-2 entry assay cells); series mostly up to 57.1 µM
Procedure, shortened: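 ATP-content luminescence (ATPLite 1step, 15 min RT) read after 48 h compound exposure of Expi293F cells stably expressing human ACE2; normalized to cells-only wells and media-only wells.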

[8] = Primary qHTS to identify inhibitors of SARS-CoV-2 cell entry (AID 1645846; calls by dose curve; also: nearly all actives have a fitted effect of over 45% in size; also: potency is read from the fitted curve at half-maximal effect); conditions: SARS-CoV-2 pseudovirus cell entry assay, luminescence; activity change, negative = inhibition: at 57.1 µM (top of the series) unless noted; series mostly up to 57.1 µM
Procedure, shortened: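 HEK293-ACE2 (Expi293F, stable hACE2), 1500 cells/well, o/n 37C; cpd 23 nL pin, 1 h; MLV-PP w/ SARS-CoV-2-S (Wuhan-Hu-1, Δ19 C-term); 48 h 37C; Bright-Glo luminescence; normalized vs S-PP and bald PP.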

[9] = target: Calcium and integrin-binding protein 1 (Homo sapiens) (UniProt Q99828); assay: Primary qHTS for Identification of Calcium Integrin Binding Protein 1 (CIB1) Competitor (AID 1508620); conditions: CIB1-GST / FITC-alphaIIb peptide fluorescence polarization; series mostly up to 114 µM;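 also: GST tagged CIB1 binding a fluorescein labelled alphaIIb integrin peptide tracer; top concentration of the series differs between compounds; % is scaled to controls: 0 for no effect and ±100 for the full control effect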
Procedure, shortened: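 CIB1-GST (1 uM final) and compound incubated 15 min at room temperature before adding FITC-alphaIIb peptide tracer (100 nM final). Competition for binding read by fluorescence polarization (ex 480, em 540) after another 15 min at room temperature.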

[10] = Counterscreen qHTS for small molecule stabilizers of the endoplasmic reticulum resident proteome: GLuc-NoTag assay (AID 1508627); conditions: Gaussia luciferase NoTag secretion counterscreen, luminescence, thapsigargin 100 nM for final 4 h; series mostly up to 76.4 µM;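 also: 0% = thapsigargin alone and -100% = DMSO vehicle control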
Procedure, shortened: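 Counterscreen line: SH-SY5Y-GLuc-NoTag cells, treated with compound 19 hr before a 4 hr, 100 nM thapsigargin calcium depletion. Secreted Gaussia luciferase in the medium was measured by luminescence after coelenterazine was added (0.07x final), with cells unlysed.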

[11] = Confirmatory qHTS for small molecule stabilizers of the endoplasmic reticulum resident proteome: Secreted ER Calcium Modulated Protein (SERCaMP) assay (AID 1508628); conditions: SERCaMP secreted luciferase ER calcium/proteostasis reporter; series mostly up to 76.3 µM; also: % is scaled to controls: 0 for no effect and ±100 for the full control effect; nearly all actives have a fitted effect of over 40% in size
Procedure, shortened: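 Reporter secretion upon ER calcium depletion (100 nM thapsigargin, 4 h, 37C) is measured as medium luminescence with coelenterazine, after 16 h compound pretreatment of SH-SY5Y-GLuc-SERCaMP cells; primary at three concentrations up to 38.3 uM, follow-up at 11 (up to 76.6 uM).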

[12] = Cell Viability qHTS for small molecule stabilizers of the endoplasmic reticulum resident proteome (AID 1508629); conditions: cell viability counter-screen, 100 nM thapsigargin for final 4 h;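 also: human SH-SY5Y neuroblastoma cells carrying the GLuc-SERCaMP reporter; compound exposure about 46 h in total before the viability read; % is scaled to controls: 0 for no effect and ±100 for the full control effect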
[13] = Confirmatory qHTS to identify inhibitors of SARS-CoV-2 cell entry (AID 1645844; calls by dose curve; also: potency is read from the fitted curve at half-maximal effect; nearly all actives have a fitted effect of over 45% in size); conditions: SARS-CoV-2 pseudotyped particle cell entry, luciferase; series mostly up to 57.2 µM
Procedure, shortened: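 Luminescence entry read-out after 48 h: spike-pseudotyped MLV particles (Wuhan-Hu-1, 19-aa C-terminal truncation) added to compound-pretreated (1 h) HEK293-ACE2 cells; Data were normalised to bald PP and spike PP wells.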

[14] = VSVG counterscreen qHTS to identify inhibitors of SARS-CoV-2 cell entry (AID 1645847; calls by dose curve; also: potency is read from the fitted curve at half-maximal effect; nearly all actives have a fitted effect of over 65% in size); conditions: VSV-G pseudotyped particle entry, luciferase; series mostly up to 57.2 µM
Procedure, shortened: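 Expi293F/hACE2 cells, overnight plating; cpd 1 h, 37C/5% CO2; + VSV-G PP (MLV pseudotyping), 48 h; supernatant removed, Bright-Glo luciferase read. Norm: VSV-G PP and bald PP wells.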

Cytochrome P450 2C9 (Homo sapiens), sequence (P11712 whole entry, looked up): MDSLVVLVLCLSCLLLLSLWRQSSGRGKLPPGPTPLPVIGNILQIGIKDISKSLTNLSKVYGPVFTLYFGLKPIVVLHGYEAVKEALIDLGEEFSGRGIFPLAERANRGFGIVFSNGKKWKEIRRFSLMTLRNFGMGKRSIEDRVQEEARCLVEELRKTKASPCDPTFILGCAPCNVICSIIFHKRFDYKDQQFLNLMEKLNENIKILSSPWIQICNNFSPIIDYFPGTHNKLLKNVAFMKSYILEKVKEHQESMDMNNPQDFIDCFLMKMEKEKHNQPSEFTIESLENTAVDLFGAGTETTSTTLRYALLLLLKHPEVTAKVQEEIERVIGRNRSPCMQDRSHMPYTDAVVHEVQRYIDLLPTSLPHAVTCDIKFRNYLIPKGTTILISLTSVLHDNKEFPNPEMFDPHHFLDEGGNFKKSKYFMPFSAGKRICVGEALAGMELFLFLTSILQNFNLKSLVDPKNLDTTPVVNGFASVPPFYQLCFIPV
Calcium and integrin-binding protein 1 (Homo sapiens), sequence (Q99828 whole entry, looked up): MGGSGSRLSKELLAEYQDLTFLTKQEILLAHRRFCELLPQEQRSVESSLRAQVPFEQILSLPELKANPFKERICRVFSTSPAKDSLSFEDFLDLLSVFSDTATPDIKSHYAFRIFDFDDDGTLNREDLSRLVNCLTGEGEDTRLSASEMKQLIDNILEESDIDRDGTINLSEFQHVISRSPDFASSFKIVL
Cytochrome P450 2D6 (Homo sapiens), sequence (P10635 whole entry, looked up): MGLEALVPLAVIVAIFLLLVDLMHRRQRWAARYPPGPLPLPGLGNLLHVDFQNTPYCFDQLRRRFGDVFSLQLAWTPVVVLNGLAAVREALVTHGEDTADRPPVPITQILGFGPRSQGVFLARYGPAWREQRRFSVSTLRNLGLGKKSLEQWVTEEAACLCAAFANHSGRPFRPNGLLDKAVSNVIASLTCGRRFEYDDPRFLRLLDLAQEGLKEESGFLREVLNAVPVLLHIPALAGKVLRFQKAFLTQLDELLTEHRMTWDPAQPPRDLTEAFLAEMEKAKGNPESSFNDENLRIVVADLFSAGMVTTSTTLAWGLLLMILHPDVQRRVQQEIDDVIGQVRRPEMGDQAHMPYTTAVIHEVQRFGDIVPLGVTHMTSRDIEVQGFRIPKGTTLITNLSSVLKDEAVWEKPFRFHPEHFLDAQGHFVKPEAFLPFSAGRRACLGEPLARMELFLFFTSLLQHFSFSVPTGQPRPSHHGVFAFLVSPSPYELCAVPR

c1ccc(C2CC2)c(OCC2=NCCN2)c1
active: Potency [5] 4360 nM
inactive: Potency [1] | Potency [2] | outcome [3] | Potency [4] | Potency [6]

C[C@]12CCC(=O)C(O)=C1CC[C@@H]1[C@@H]2CC[C@]2(C)C(=O)CC[C@@H]12
inactive: Potency [1] | outcome [3] | Potency [4] | Potency [5] | Potency [6] | Potency [7] | Potency [8]

CC(C)=CCOc1c2occc2cc2ccc(=O)oc12
inactive: Potency [1] | Potency [2] | outcome [3] | Potency [4]
active: Potency [5] 871 nM | Potency [6] 347 nM

C[C@]12C/C(=C/O)C(=O)C[C@@H]1CC[C@@H]1[C@@H]2CC[C@@]2(C)[C@H]1CC[C@]2(C)O
inactive: Potency [1] | Potency [9]

COC[C@H]1OC(=O)c2coc3c2[C@@]1(C)C1=C(C3=O)C2CCC(=O)[C@@]2(C)C[C@H]1OC(C)=O (stereo partly specified)
3.38%: activity change, negative = inhibition [8]
inactive: Potency [1] | Potency [2] | outcome [3] | Potency [7]

CCCC(C)(COC(N)=O)COC(=O)NC(C)C (stereo unspecified)
inactive: Potency [1] | Potency [9] | outcome [3] | Potency [4] | Potency [5] | Potency [6]

CCN(CC)CCN1C(=O)CN=C(c2ccccc2F)c2cc(Cl)ccc21
inactive: Potency [1] | Potency [9] | Potency [4] | Potency [6]
active: Potency [5] 13800 nM

CCN(C(C)=O)c1cccc(-c2ccnc3c(C#N)cnn23)c1
inactive: Potency [1] | Potency [9] | outcome [3] | Potency [4] | Potency [5]

Cc1ccc(-c2nc3ccc(C)cn3c2CC(=O)N(C)C)cc1
inactive: Potency [1] | outcome [3] | Potency [4] | Potency [6]

Cc1ccc2c(c1)C1CN(C)CCC1N2 (stereo unspecified)
inactive: Potency [1] | outcome [3] | Potency [4] | Potency [6]
active: Potency [5] 4250 nM

O=C(NC(O)C(Cl)(Cl)Cl)NC(O)C(Cl)(Cl)Cl (stereo unspecified)
inactive: Potency [1] | outcome [3] | Potency [4] | Potency [5] | Potency [6]

Cc1cccc(C)c1NC(=O)CN1CCCC1=O
inactive: Potency [1] | Potency [2] | outcome [3] | Potency [4] | Potency [5] | Potency [6] | Potency [7]
-12.8%: activity change, negative = inhibition [8]

N[C@@H](Cc1ccc(Oc2cc(I)c(O)c(I)c2)c(I)c1)C(=O)O
active: Potency [5] 19500 nM | Potency [6] 3890 nM
inactive: Potency [1] | outcome [3] | Potency [4]

CC(C)CC(N(C)C)C1(c2ccc(Cl)cc2)CCC1 (stereo unspecified)
inactive: Potency [1] | Potency [9] | Potency [10] | Potency [11] | max response [12] 6.57% | outcome [3] | Potency [4] | Potency [6] | Potency [7]
active: Potency [5] 4360 nM
2.03%: activity change, negative = inhibition [8]

Clc1cccc(N2CCNCC2)c1
inactive: Potency [1] | Potency [9] | outcome [3] | Potency [4] | Potency [6]
active: Potency [5] 8710 nM

COc1ccc(C(=O)c2c(C)n(CCN3CCOCC3)c3ccccc23)cc1
inactive: Potency [1] | Potency [9] | outcome [3] | Potency [4]
active: Potency [5] 12300 nM | Potency [6] 5490 nM | Potency [8] 31600 nM

N#CC(C#N)=Cc1ccc(O)c(O)c1
inactive: Potency [1] | Potency [2] | Potency [9] | Potency [4] | Potency [6]

C#CCOC(C(=O)OCCN(C)C)(c1ccccc1)c1ccccc1
inactive: Potency [1] | Potency [9] | outcome [3] | Potency [4]
active: Potency [5] 1550 nM | Potency [6] 776 nM

CO[C@]12CC[C@@]3(C[C@@H]1[C@](C)(O)C(C)(C)C)[C@@H]1Cc4ccc(O)c5c4[C@@]3(CCN1CC1CC1)[C@H]2O5
active: Potency [5] 353 nM
inactive: Potency [1] | Potency [9]

CN(C)CCc1ccc(O)cc1
inactive: Potency [1] | outcome [3] | Potency [4] | Potency [5] | Potency [6]

CCOC(=O)C1(c2ccccc2)CCN(CCC(C#N)(c2ccccc2)c2ccccc2)CC1
active: Potency [5] 1740 nM | Potency [6] 1550 nM
inactive: Potency [1] | Potency [9] | Potency [4]

CC1NCCOC1c1ccccc1 (stereo unspecified)
inactive: Potency [1] | Potency [9] | Potency [4] | Potency [6]

NCCc1cc(O)c(O)cc1O
inactive: Potency [1] | Potency [9] | outcome [3] | Potency [4] | Potency [5] | Potency [6]

COc1cccc2c1C(=O)c1c(O)c3c(c(O)c1C2=O)C[C@@](O)(C(=O)CO)C[C@@H]3O[C@H]1C[C@H](N)[C@H](O)[C@H](C)O1
active: Potency [13] 192 nM | Potency [14] 152 nM
inactive: Potency [7]
-93.7%: activity change, negative = inhibition [8]

COc1cc2c(N3CCN(C(=O)Nc4ccc(OC(C)C)cc4)CC3)ncnc2cc1OCCCN1CCCCC1
inactive: Potency [7]

O[C@@H](CNC[C@H](O)[C@H]1CCc2cc(F)ccc2O1)[C@@H]1CCc2cc(F)ccc2O1
active: Potency [8] 22400 nM

CNC(=O)N1N=C(c2ccc(N)cc2)c2cc3c(cc2CC1C)OCO3 (stereo unspecified)
inactive: Potency [9] | outcome [3] | Potency [5]
active: Potency [6] 1510 nM

COC(=O)Nc1nc2ccc(C(=O)c3cccs3)cc2[nH]1
inactive: Potency [7]
active: Potency [13] 215 nM | Potency [14] 152 nM
-61.3%: activity change, negative = inhibition [8]
